Assay outcomes: PubChem BioAssay, National Center for Advancing Translational Sciences (NCATS)
Compounds with a hit are over-represented: about 19% of the library has one in this group of screens.
DT40 TDP1 no CPT: qHTS for Inhibitors of human tyrosyl-DNA phosphodiesterase 1 (TDP1): qHTS in cells in absence of CPT; DT40 Tdp1-/- hTDP1 cells, no CPT, ATP luminescence, 48 h; Potency, µM (top dose mostly 46.2 µM), actives largely listed as inhibitors; 420,000 tested, 15% active; AID 686978, 2013; further: nearly all actives have a fitted effect of over 55% in size
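Chicken DT40 Tdp1-/- cells complemented with human TDP1, screened without camptothecin (DMSO vehicle only), 400 cells/well. Compounds pin-transferred, cells incubated at 37 °C for at least 48 hr. Growth read as ATP-dependent luminescence (CellTiter-Glo, 30 min at RT).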
HT1080 IDH1KD tx: qHTS for induction of synthetic lethality in tumor cells producing 2HG: qHTS for the HT-1080-IDH1KD cell line | Potency, µM (top dose mostly 46.1 µM), usual class: cytotoxic | 360,000 tested, 2% active | HT-1080 IDH1 knockdown viability, ATP luminescence, 48 h | AID 686971, 2013
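Viability of IDH1-knockdown HT-1080 fibrosarcoma cells was assessed by CellTiter-Glo after 48 h at 37 °C with titrated compound; concentration-effect curves were classified by fit quality and response size.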
HT1080NT lethal: qHTS for induction of synthetic lethality in tumor cells producing 2HG: qHTS for the HT-1080-NT fibrosarcoma cell line; HT-1080-NT fibrosarcoma viability, CellTiter-Glo ATP luminescence, 48 h; Potency, µM (highest dose often 46.1 µM), usual class: cytotoxic; 360,000 tested, 1.6% active;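 further: NT is the 2HG producing partner of a matched IDH1 knockdown line; nearly all actives have a fitted effect of over 55% in size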
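Compounds were tested in concentration-response format on HT-1080-NT cells for 48 hours at 37 degrees C. Cell viability came from CellTiter-Glo luminescence; curves were classified by r2, response magnitude and activity.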
DT40 TDP1 CPT: qHTS for Inhibitors of human tyrosyl-DNA phosphodiesterase 1 (TDP1): qHTS in cells in presence of CPT; chicken DT40 Tdp1-/-;hTDP1 cells + 20 nM CPT, ATP luminescence, 48 h; Potency, µM (top dose mostly 46.2 µM), hits mostly inhibitors; 420,000 tested, 12% active; further: nearly all actives have a fitted effect of over 55% in size
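Cell growth measured by CellTiter-Glo luminescence after a minimum 48 h, 37 C compound exposure with 20 nM CPT in Tdp1-knockout DT40 cells stably expressing hTDP1, seeded 400/well; qHTS titration format.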
IL1B secr inh: qHTS for Inhibitors of Inflammasome Signaling: IL-1-beta AlphaLISA Primary Screen. 360,000 tested, 4.7% active. AID 743279, 2014. activity change, % at 57.5 µM. THP-1 LPS/ATP IL-1B secretion, AlphaLISA, 16 h; active compounds read low; in the data active means activity change below about -50%; inconclusive means mostly about -30% to -49%
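Secreted IL-1B measured by AlphaLISA bead assay after 16 h compound exposure of THP-1 cells; compounds (final up to 57.5 uM) added 1 h before LPS (250 ng/mL) and ATP (1.25 mM) stimulation; lower signal means less secretion.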
Numbers stand for hits; [ ] = dose if it differs, or a comment. Unless noted, the call rests on the fitted dose curve; in most records, active means well fitted curve in the direction sought with a large enough effect; inconclusive means small, poorly fitted or top-dose-only effect, or another doubt; inactive means no such curve, though single readings can be large; an effect the other way counts as inactive or inconclusive.

Screening Nc1nc(Nc2ccccc2)nc2c1ncn2[C@@H]1O[C@@H](CO)[C@H](O)[C@H]1O returned DT40 TDP1 no CPT inactive and DT40 TDP1 CPT inactive.
CC(C)(C)[C@@H]1CCC(=O)N(CC[C@H](Sc2ccccc2)c2ccccc2)CC1 was read as DT40 TDP1 no CPT 21µM, HT1080 IDH1KD tx inactive, HT1080NT lethal inactive, DT40 TDP1 CPT 16µM and IL1B secr inh inconclusive.
`O=c1cc(-c2ccncc2)oc2c1ccc1ccccc12` gave DT40 TDP1 no CPT 23µM, HT1080 IDH1KD tx inactive, HT1080NT lethal inactive, DT40 TDP1 CPT inconclusive and IL1B secr inh -83.
Screening C=C(C)COc1ccc(-c2[nH]ncc2-c2ccc(OC)cc2)c(O)c1 returned DT40 TDP1 no CPT inconclusive, HT1080 IDH1KD tx inactive, HT1080NT lethal inactive, DT40 TDP1 CPT inconclusive and IL1B secr inh inactive.
`O=C(c1ccc(S(=O)(=O)N2CCCCC2)cc1)N(c1ccccn1)C1CCCCC1` gave DT40 TDP1 no CPT inconclusive, HT1080 IDH1KD tx inactive, HT1080NT lethal inactive, DT40 TDP1 CPT 23µM and IL1B secr inh inactive.
Screening O=C(NC1CCN(Cc2cccc([N+](=O)[O-])c2)CC1)c1ccccc1 returned DT40 TDP1 no CPT inactive, HT1080 IDH1KD tx inactive, HT1080NT lethal inactive, DT40 TDP1 CPT inactive and IL1B secr inh inactive.
For CCn1cc(C(=O)NCC(=O)OC)c2cc(OC)c(OC)cc2c1=O the results were DT40 TDP1 no CPT inactive, HT1080 IDH1KD tx inactive, HT1080NT lethal inactive, DT40 TDP1 CPT inactive and IL1B secr inh inactive.
CCN(CC)C(=O)CSc1nc2sc3c(c2c(=O)n1CCCOC)CCC3 was read as DT40 TDP1 no CPT inconclusive, HT1080 IDH1KD tx inactive, HT1080NT lethal inactive, DT40 TDP1 CPT inconclusive and IL1B secr inh -54.6.
`Cc1ccc(Cl)cc1NC(=S)N/N=C/c1cccc2ccccc12` gave DT40 TDP1 no CPT 4.61µM, HT1080 IDH1KD tx 2.59µM, HT1080NT lethal 3.66µM, DT40 TDP1 CPT 2.91µM and IL1B secr inh inactive.
For COc1ccc(NC(=O)CSc2nnnn2C)cc1S(=O)(=O)N1CCCCC1 the results were DT40 TDP1 no CPT inconclusive, HT1080 IDH1KD tx inactive, HT1080NT lethal inactive, DT40 TDP1 CPT inactive and IL1B secr inh inactive.
`COc1cccc(N2CCN(C(=O)CCCCCn3c(=S)[nH]c4cc5c(cc4c3=O)OCO5)CC2)c1` gave DT40 TDP1 no CPT inconclusive, HT1080 IDH1KD tx inactive, HT1080NT lethal inactive, DT40 TDP1 CPT 21µM and IL1B secr inh inactive.
Screening COc1cccc(OC)c1C(=O)Nc1ccccc1C(=O)N1CCCCCC1 returned DT40 TDP1 no CPT inactive, HT1080 IDH1KD tx inactive, HT1080NT lethal inactive, DT40 TDP1 CPT inactive and IL1B secr inh inactive.
`COc1ccc(S(=O)(=O)N2CCOCC2)cc1NC(=O)CC(C)c1ccccc1` (stereo not given) gave DT40 TDP1 no CPT 20.6µM, HT1080 IDH1KD tx inactive, HT1080NT lethal inactive, DT40 TDP1 CPT inactive and IL1B secr inh inactive.
For CCOC(=O)C1(CCc2ccccc2)CCN(C(=O)c2cnc(C)cn2)CC1 the results were DT40 TDP1 no CPT inconclusive, HT1080 IDH1KD tx inactive, HT1080NT lethal inactive, DT40 TDP1 CPT inconclusive and IL1B secr inh inactive.
`CCCC[n+]1c(/C=C/c2c(OC)cc(OC)cc2OC)ccc2ccccc21` gave DT40 TDP1 no CPT 0.089µM and DT40 TDP1 CPT 0.32µM.
Screening CCOC(=O)c1c(NC(=O)CSc2nnc(-c3c[nH]c4ccccc34)n2C)sc2c1CCCC2 returned DT40 TDP1 no CPT inconclusive, HT1080 IDH1KD tx inactive, HT1080NT lethal inactive, DT40 TDP1 CPT inconclusive and IL1B secr inh inactive.
For Cc1ccc2[nH]c(=O)c(CN(CCCN3CCOCC3)C(=O)NC3CCCCC3)cc2c1 the results were DT40 TDP1 no CPT inactive, HT1080 IDH1KD tx inactive, HT1080NT lethal inactive, DT40 TDP1 CPT inactive and IL1B secr inh inactive.
Screening COc1ccc(C(=O)c2sc(Nc3ccccc3F)nc2N)cc1 returned DT40 TDP1 no CPT 11.6µM, HT1080 IDH1KD tx inactive, HT1080NT lethal inactive, DT40 TDP1 CPT inconclusive and IL1B secr inh inconclusive.
